High-throughput results from PubChem BioAssay.
The full list was thinned out, with hits kept by preference.
Pf Dd2 inh: qHTS Primary assay for Inhibitors of Plasmodium falciparum Dd2 growth in vitro | P. falciparum Dd2 growth, SYBR Green, 72 h | 120,000 compounds, 4.3% hits | Potency, µM (doses to about 28.9 µM), for inactives: at the highest dose activity, negative = inhibition, most hits filed as inhibitors; active = well fitted inhibition curve with a large enough effect;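 note: plate controls were DMSO vehicle for no effect and reference drug for full effect; nearly all actives have a fitted effect of over 65% in size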
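Readout: SYBR Green fluorescence, 485 nm excitation, 535 nm emission, after ~16 h lysis at 37C. Before that, Dd2-infected red cells (2.5% hematocrit) grew 72 h with compound, 29 uM top final concentration.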
* = called active by the depositor; [ ] = another dose, or the depositor's remark. Potency is the fitted concentration of half-maximal effect.

`COCCN1CCCCCC(O)c2cc(C(=O)N3CCN(CC(C)C)CC3)ccc21` (stereo not drawn) gave Pf Dd2 inh inactive.
Cc1cccc(-n2c(SCC(=O)Nc3ccccc3Cl)nc3n[nH]c(C)c3c2=N)c1 was read as Pf Dd2 inh inactive.
For O=C1c2c(nc(COc3ccc4c(c3)OCO4)n2Cc2ccccc2)NCCN1CCOc1ccccc1 the results were Pf Dd2 inh inactive.
`Cc1nn(-c2ccc(C(C)C)cc2)c(C)c1[C@@H]1C=C[C@@H](NCc2cccc(C#N)c2)C1` gave Pf Dd2 inh 4.5µM*.
For Cc1ccc(-c2cn3c(n2)N(C(=O)Cn2ccnc2C)CCC3)cc1 the results were Pf Dd2 inh 10µM*.
O=C(c1ccc(C(F)(F)F)cc1)N1CCC2(CC1)COc1ccccc1S(=O)(=O)N2 was read as Pf Dd2 inh -11%.
Cn1c(CN2C[C@H](O)C[C@H]2c2nc(-c3ccc(OC(F)(F)F)cc3)no2)nc2ccccc21 was read as Pf Dd2 inh inactive.
For CC(=O)N1CCC(N(CCCOC(C)C)C(=O)Nc2ccc(C)c(C)c2)CC1 the results were Pf Dd2 inh 4%.
Screening Cn1cccc1CN1CCC2(C1)NC(=O)c1ccccc1CO2 (stereo not drawn) returned Pf Dd2 inh -12%[44.1 µM].
Screening O[C@]1(c2ccccc2)CCN(Cc2ccco2)C[C@H]1N1CCCC1 returned Pf Dd2 inh 0.63µM*.
Cn1cnc(S(=O)(=O)N2CCCC(c3[nH]ccc3C(N)=O)C2)c1 (stereo not drawn) was read as Pf Dd2 inh 58%.
For Cc1cccc(C(=O)N2CCOc3ccc(CCC(N)=O)cc3C2)c1 the results were Pf Dd2 inh -18%.
O=C(CCC1CCN(C(=O)c2cc(C3CC3)[nH]n2)CC1)N1CCC(Cc2ccccc2)CC1 was read as Pf Dd2 inh inactive.
Screening O=C(Nc1cnc(-c2cccc(Cl)c2)nc1)c1ccc(F)cc1Cl returned Pf Dd2 inh inactive.
Screening COCCOC1CCN(C(C(=O)O)c2cc(C)c(OC)c(C)c2)CC1 (stereo not drawn) returned Pf Dd2 inh 4%.
C[S+](=O)([O-])N1CC2(Cc3ccccc31)CN(C(=O)C1CCCC1)C2 was read as Pf Dd2 inh -6%[44.1 µM].
OC[C@@H]1O[C@H](CNCc2ccc(F)cc2)[C@H](N2CCCC2)[C@@H]1O was read as Pf Dd2 inh inactive.
Screening Cc1cc2nc3n(c(=O)c2n1CC(=O)Nc1ccc(F)cc1F)CCCCC3 returned Pf Dd2 inh 88%.
`COc1ccc(-n2nc(C(=O)N3CCN(c4ccc(F)cc4)CC3)c3c4ccccc4n(C)c3c2=O)cc1` gave Pf Dd2 inh 27%.
`CN(Cc1cc(C[C@@H]2C[C@H](NCc3ncc[nH]3)C2(C)C)no1)c1ccccc1` gave Pf Dd2 inh inactive.
`CC1=C(C(=O)Nc2ccccc2)C(c2cc(Br)ccc2F)n2ncc(C(=O)Nc3ccccc3)c2N1` (stereo not drawn) gave Pf Dd2 inh 1.1µM*.
`COc1ccc(CSc2nc3ccncc3n2CC(=O)Nc2ccc(C)c(F)c2)cc1` gave Pf Dd2 inh inactive.
Screening CCS(=O)(=O)N(C1CC1)C1CCOC2(CCN(C(=O)c3cccc(C)c3)CC2)C1 (stereo not drawn) returned Pf Dd2 inh -9%.
Screening O=C(NCCN1Cc2ccccc2OC(c2ccccc2F)C1)c1ccncc1 (stereo not drawn) returned Pf Dd2 inh inactive.
For CCOC(=O)c1cc(-c2ccccc2)n(CCCC(=O)Nc2cccc(C)c2)c1C the results were Pf Dd2 inh inactive.
CCOc1ccc(C(=O)N2CCC(Cc3nc(-c4ccc(F)cc4)no3)CC2)cc1OCC was read as Pf Dd2 inh 5µM*.
COC(=O)C1=C(C)N=C2SC=C(CC(=O)Nc3cc(C)cc(C)c3)N2C1c1ccccc1OC (stereo not drawn) was read as Pf Dd2 inh 7.1µM*.
Cc1ccc(CNC(=O)N2CCCC(c3nn[nH]n3)C2)cc1 (stereo not drawn) was read as Pf Dd2 inh 18%.
Cc1cc(Nc2cccc(Cl)c2)nc2ccc(NC(=O)c3ccc(F)cc3Cl)cc12 was read as Pf Dd2 inh -8%.
Screening CCn1cc(C(=O)N2CCN(c3ccc(C)cc3)C(C)C2)c(=O)c2cc(S(=O)(=O)N3CCCC3)ccc21 (stereo not drawn) returned Pf Dd2 inh 20%.
Screening Fc1ccccc1OCCC1CCNC1 (stereo not drawn) returned Pf Dd2 inh -8%.
CC(C)(Oc1nn(CC2CCOCC2)c2ccccc12)C(=O)NCC1CCOCC1 was read as Pf Dd2 inh 37%[44.1 µM].
For CN1[C@@H](CCC(=O)Nc2ccccc2)CNC(=O)[C@@H]2[C@H]1CCN2CC(C)(C)C the results were Pf Dd2 inh inactive.
`CN(CCc1nc2ccc(Cl)cc2[nH]1)c1cc(C2CC(O)C2)nc(N)n1` (stereo not drawn) gave Pf Dd2 inh inactive.
Screening CN1CCN(c2nc3c(c(=O)[nH]2)CCN(Cc2ccc(C#N)cc2)CC3)CC1 returned Pf Dd2 inh 73%[5.79 µM].
For CC1(C(=O)NCc2cccc(F)c2)COCc2cnc(Nc3ccccc3)nc21 (stereo not drawn) the results were Pf Dd2 inh inactive.
